Measured values as given in PubChem BioAssay AID652192 (Johns Hopkins Ion Channel Center, 2013).
Measured potencies and affinities stand elsewhere. Activity calls are given as the source filed them.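 Rule for the calls: active = peak inhibition of the KCNQ2 potassium channel over 30% at some tested dose, with a fitted dose response curve; inactive = no inhibition at any dose, or no curve fitted.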

Biological target: Potassium voltage-gated channel subfamily KQT member 2 (Rattus norvegicus) (UniProt O88943)
Sequence (O88943 whole entry, looked up): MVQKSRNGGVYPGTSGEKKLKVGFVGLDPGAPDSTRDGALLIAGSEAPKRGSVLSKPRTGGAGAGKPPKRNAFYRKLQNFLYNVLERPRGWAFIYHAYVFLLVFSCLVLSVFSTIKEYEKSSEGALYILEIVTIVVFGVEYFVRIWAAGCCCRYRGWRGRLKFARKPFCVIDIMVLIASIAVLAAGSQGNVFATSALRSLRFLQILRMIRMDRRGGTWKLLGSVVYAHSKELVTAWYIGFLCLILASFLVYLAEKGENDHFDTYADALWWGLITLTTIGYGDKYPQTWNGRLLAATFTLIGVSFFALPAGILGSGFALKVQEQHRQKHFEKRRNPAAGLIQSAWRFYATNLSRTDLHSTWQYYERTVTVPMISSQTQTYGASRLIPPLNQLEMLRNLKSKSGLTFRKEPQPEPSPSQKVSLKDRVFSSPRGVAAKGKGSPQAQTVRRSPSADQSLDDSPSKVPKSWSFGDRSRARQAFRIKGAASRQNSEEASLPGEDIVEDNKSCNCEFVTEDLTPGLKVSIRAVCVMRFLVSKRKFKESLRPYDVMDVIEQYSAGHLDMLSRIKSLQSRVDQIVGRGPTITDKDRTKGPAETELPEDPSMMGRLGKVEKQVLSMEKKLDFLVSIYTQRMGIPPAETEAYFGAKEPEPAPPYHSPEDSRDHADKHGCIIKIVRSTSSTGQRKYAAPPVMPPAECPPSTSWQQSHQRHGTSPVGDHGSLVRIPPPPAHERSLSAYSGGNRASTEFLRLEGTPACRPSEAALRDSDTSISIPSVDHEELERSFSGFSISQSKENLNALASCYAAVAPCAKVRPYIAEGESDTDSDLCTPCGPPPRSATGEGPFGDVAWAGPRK
Test: KCNQ2 channel inhibition, SAR follow-up, selectivity assay for TASK1 inhibitor project, cell-based, FluxOR thallium flux, concentration-response (AID 652192)
Settings: KCNQ2 cell line, FluxOR thallium flux fluorescence; series mostly up to 30 µM

outcome, inactive:
COc1ccccc1C(=O)Nc1cccc(NC(=O)c2ccccc2C)c1, Cc1cccc(C(=O)Nc2cccc(NC(=O)c3ccc(N(C)C)cc3)c2)c1, CCOc1ccccc1NC(=O)c1cccc(NC(=O)c2ccc(Cl)cc2)c1, CCOc1ccccc1C(=O)Nc1cccc(NC(=O)c2ccccc2OC)c1, Cc1cccc(C(=O)Nc2cccc(NC(=O)c3ccccc3C(F)(F)F)c2)c1, O=C(Nc1cccc(NC(=O)c2ccncc2)c1)c1ccccc1, O=C(Nc1cccc(NC(=O)c2cccnc2)c1)c1ccccc1, COc1ccc(F)cc1C(=O)Nc1cccc(NC(=O)c2cccc(C)c2)c1, O=C(Nc1cccc(NC(=O)c2ccccn2)c1)c1ccccc1, CCOc1ccccc1NC(=O)c1cccc(NC(=O)CC2CCCC2)c1, COc1ccccc1NC(=O)c1cccc(NC(=O)c2ccccc2C(F)(F)F)c1, CC(C)Oc1ccccc1C(=O)Nc1cccc(NC(=O)c2ccccc2OC(F)(F)F)c1, COc1ccccc1NC(=O)c1cccc(NC(=O)c2ccccc2OC)c1, O=C(Nc1cccc(NC(=O)c2ccsc2)c1)c1ccccc1, O=C(Nc1cccc(NC(=O)c2ccc(Cl)cc2)c1)c1ccccc1, Cc1cccc(C(=O)Nc2cccc(NC(=O)c3ccncc3)c2)c1, O=C(Nc1cccc(NC(=O)c2cccc(Cl)c2)c1)c1ccccc1, Cc1cccc(C(=O)Nc2cccc(NC(=O)c3ccc(C(C)(C)C)cc3)c2)c1, CCOc1ccccc1NC(=O)c1cccc(NC(=O)c2ccc(C)cc2)c1, O=C(Nc1cccc(NC(=O)c2ccccc2)c1)c1ccccc1, Cc1cccc(C(=O)Nc2cccc(NC(=O)c3ccco3)c2)c1, CCOc1ccccc1NC(=O)c1cccc(NC(=O)c2ccccc2C)c1, O=C(Nc1cccc(NC(=O)c2cccs2)c1)c1ccccc1, O=C(Nc1cccc(NC(=O)c2ccc(F)cc2)c1)c1ccccc1, Cc1cccc(C(=O)Nc2cccc(NC(=O)c3ccccc3C)c2)c1, Cc1ccc(C(=O)Nc2cccc(NC(=O)c3ccccc3)c2)cc1, CCOc1ccccc1NC(=O)c1cccc(NC(=O)C2CCOC2)c1 (configuration not stated), Cc1cccc(C(=O)Nc2ccccc2NC(=O)c2ccccc2)c1, CCOc1ccccc1NC(=O)c1cccc(NC(=O)c2cccc(C)c2)c1, COc1ccccc1C(=O)Nc1cc(NC(=O)c2ccccc2C(C)C)ccc1F, O=C(Nc1cccc(NC(=O)c2ccccc2Cl)c1)c1ccccc1, Cc1cccc(C(=O)Nc2cccc(NC(=O)c3cccc(C)c3)c2)c1
